Compound activity: PubChem, National Center for Advancing Translational Sciences (NCATS)
Most compounds without a hit are left out; they make up all but 6.9% or so of the library.
ASM inhibitor: Inhibitors of Secretory Acid Sphingomyelinase (S-ASM): qHTS | Sphingomyelin phosphodiesterase (Homo sapiens), P17405 | placental ASM, HMU-PC fluorogenic substrate, 60 min | Potency, µM (top dose mostly 57.5 µM), for the others: at the highest dose activity change, negative = inhibition, most hits filed as inhibitors | 0.006% of 340,000 active; also: potency is read from the fitted curve at half-maximal effect
Target sequence (P17405 47-631 limits assumed): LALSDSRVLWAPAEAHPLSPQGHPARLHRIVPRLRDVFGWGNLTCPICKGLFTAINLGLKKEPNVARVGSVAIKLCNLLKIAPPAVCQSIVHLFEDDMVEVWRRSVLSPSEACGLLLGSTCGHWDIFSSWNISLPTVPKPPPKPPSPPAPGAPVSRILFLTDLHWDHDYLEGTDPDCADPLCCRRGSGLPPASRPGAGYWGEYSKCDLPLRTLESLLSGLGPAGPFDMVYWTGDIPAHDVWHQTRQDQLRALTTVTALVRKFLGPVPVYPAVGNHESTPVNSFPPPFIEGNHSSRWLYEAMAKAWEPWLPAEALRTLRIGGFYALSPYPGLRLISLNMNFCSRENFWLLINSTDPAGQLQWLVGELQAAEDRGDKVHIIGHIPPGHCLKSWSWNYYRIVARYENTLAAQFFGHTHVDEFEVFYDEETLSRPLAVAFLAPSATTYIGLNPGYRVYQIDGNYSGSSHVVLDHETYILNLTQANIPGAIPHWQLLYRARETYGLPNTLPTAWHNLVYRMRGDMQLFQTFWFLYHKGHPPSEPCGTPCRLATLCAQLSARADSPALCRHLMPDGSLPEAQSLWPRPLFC
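Fluorescence read-out (Ex 386 nm, Em 447 nm) after stopping the reaction at pH 10. Enzyme: ASM from human placenta; substrate HMU-PC0, 9 uM final; 60 min, 37 °C. Compound preincubation 10 min, ambient temperature.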
MCF10A rereplic: A quantitative high throughput screen for small molecules that induce DNA re-replication in MCF 10a normal breast cells; MCF 10A DNA re-replication, Hoechst nuclear intensity, 48 h; Potency, µM (series often up to 46.1 µM), inactives show at the top dose activity, positive = re-replication, actives largely listed as activators; 2.9% of 350,000 active; also: potency is read from the fitted curve at half-maximal effect; % of control where 0% means no effect; nearly all actives have a fitted effect of over 50% in size
KB-3-1 cytotox: qHTS assay for MDR1-selective chemotherapeutics: Primary screen using the parental adenocarcinoma cell KB-3-1. KB-3-1 viability, CellTiter-Glo ATP luminescence, 72 h. Potency, µM (top dose mostly 46.1 µM), hits mostly cytotoxic. 1.4% of 400,000 active; also: potency is read from the fitted curve at half-maximal effect; % is scaled to controls: 0 for no effect and ±100 for the full control effect; nearly all actives have a fitted effect of over 60% in size
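Viability of parental KB-3-1 cells, measured by CellTiter-Glo luminescence, followed a 72 h incubation at 37 °C with pinned compounds in phenol-red-free DMEM containing 10% FBS.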
KB-V1 cytotox: qHTS assay for MDR1-selective chemotherapeutics: Primary screen using the drug-selected MDR subline cells KB-V1; AID 1347076, 2019; Potency, µM (doses to about 46.1 µM), usual class: cytotoxic; 3.4% of 400,000 active; KB-V1 MDR cells viability, CellTiter-Glo, 72 h; also: potency is read from the fitted curve at half-maximal effect; % is scaled to controls: 0 for no effect and ±100 for the full control effect; nearly all actives have a fitted effect of over 60% in size
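Readout: CellTiter-Glo luminescence, 10 min after addition. Cells: KB-V1 MDR subline, 72 h at 37 degrees C with compound. Analysis: corrected, normalized data fitted to concentration-effect curves.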
SW480 rerep: A quantitative high throughput screen for small molecules that induce DNA re-replication in SW480 colon adenocarcinoma cells; SW480 DNA re-replication, Hoechst DNA content imaging, 48 h; Potency, µM (top dose mostly 46.1 µM), inactives show top-dose re-replication activation, actives largely listed as activators; 1.8% of 340,000 active; AID 624297, 2012; also: potency is read from the fitted curve at half-maximal effect; % of control where 0% means no effect; nearly all actives have a fitted effect of over 55% in size
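Readout is total intensity of Hoechst-stained nuclei, excited at 405 nm and collected at 500-530 nm. Compound treatment lasted 48 hr at 37 C in 5% CO2 before staining.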
Giardia kill: Small Molecules that selectively kill Giardia lamblia: qHTS; 0.15% of 340,000 active; activity change, % at 7.66 µM, hits read low; Giardia lamblia trophozoite viability; in the data active = activity change below about -80%; inconclusive = between about -30% and that limit;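 also: parasites exposed to compound for two days anaerobically before the ATP read; % is scaled to controls: 0 for no effect and ±100 for the full control effect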
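Anaerobic 48 hrs incubation at 37 deg C of 100 trophozoites/well with test compounds; ATPLite 1-Step luminescence, 15-30 min RT, reports cellular ATP as viability.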
The depositor's hits bear a star; i = inactive; ? = inconclusive; . = not tested or not shown; [ ] = remark or other dose. Unless noted, calls follow the shape of the dose curve; as a rule, active = well fitted curve in the direction sought with a large enough effect; inconclusive = small, poorly fitted or top-dose-only effect, or another doubt; inactive = no such curve, though single readings can be large; an effect the other way counts as inactive or inconclusive.

SMILES	ASM inhibitor	MCF10A rereplic	KB-3-1 cytotox	KB-V1 cytotox	SW480 rerep	Giardia kill
CCCN1CNC(=S)N(c2ccccc2OC)C1	0%	-5%	i	i	-34%	-1
Cc1ccc(Nc2c(-c3ccccn3)nc3ccc(C)cn23)cc1	1%	12%	?	?	21µM*	4
Cc1ccc(NC(=O)c2c(NC(=O)c3ccc(F)cc3)sc3c2CCCC3)cc1C	.	.	i	i	.	.
COc1ccc(CNc2nc3ccccc3s2)cc1OC	2%	13%	i	i	7%	1
O=C(CSc1nnc(-c2ccccc2)n1Cc1ccccc1)NNC(=O)c1ccccc1O	-1%	20%	?	i	5.2µM*	18
COC(=O)C(NC(=O)c1ccccc1Cl)(Nc1ncc(S(=O)(=O)c2ccc([N+](=O)[O-])cc2)s1)C(F)(F)F (centres undefined)	-3%	?	?	13µM*	?	-8
CCN(CC)C(=O)N1CCn2c(nc3ccccc32)C1	0%	-3%	i	i	-6%	20
COc1ccccc1NC(=O)C1CCCN(c2ncnc3c2nc2n3CCCCC2)C1 (centres undefined)	-1%	1%	i	?	-1%	-26
COc1ccccc1C1C(C#N)=C(N)Oc2c1oc(CO)cc2=O (centres undefined)	-1%	-21%	i	i	-26%[1.84 µM]	-6
COc1ccc(CCNC(=O)CSc2nnc(-c3cccc(C)c3)o2)cc1OC	-2%	2%	i	?	-15%	-2
Cc1ccccc1N1C(=O)CN(Cc2sccc2C)C1=S	0%	10%	?	3.3µM*	?	7
CCCCCCCCSc1nnc(CSc2nc3nc(C)cc(C)n3n2)o1	?	?	?	2.6µM*	-5%	-14
Cc1ccc(C)c(NS(=O)(=O)c2ccc3c(c2)NC(=O)CCS3)c1	5%	0%	i	i	3%	19
CCC1(C)Cc2c(sc3nnn(Cc4ccccc4Cl)c(=O)c23)CO1 (centres undefined)	-6%	16µM*	i	21µM*	17%	8
CC(C)(C)NC(=S)Nc1ccc(Nc2ccccc2)cc1	-6%	-4%	?	16µM*	14%	20
CCCOc1cccc(C2C(C(=O)c3ccc(C)o3)=C(O)C(=O)N2c2nc(C)c(C(C)=O)s2)c1 (centres undefined)	14%	23µM*	i	?	?	-1
CCOC(=O)N(O)c1ccc(C=Cc2ccccc2)cc1	4%	?	?	21µM*	12µM*	0
CCOc1ccc2nc(N(CCN(CC)CC)C(=O)/C=C/c3cccs3)sc2c1	-9%	?	i	i	29µM*	0
O=C(NCc1ccc(F)cc1)c1cc2n(n1)CCCN(Cc1ccc(F)cc1)C2=O	.	.	i	i	.	.
O=C(c1ccccc1)N1CCN(CC2CC=CCC2)CC1 (centres undefined)	0%	-177%[0.0737 µM]	i	i	3%	-4
C/C(=N\Nc1nc(C)cc(-c2ccccc2)n1)c1ccccc1	-3%	1%	i	6.5µM*	?	3
COc1ccc(Cn2cc(C(=O)c3ccc(Cl)cc3)c(=O)c3cc4c(cc32)OCO4)cc1	.	.	i	i	.	.
CC1CCN(c2ccc(NC(=O)c3cccnc3)cc2)CC1	5%	2%	i	18µM*	-5%	7
